Screening results (PubChem BioAssay)
Compounds with a hit are over-represented: about 13% of the library has one in this group of screens.
USP10 block: inhibitors of human USP10 deubiquitinase | Q14694 | inhibition, % at 20 µM | 47,000 compounds, 1.1% hits | AID 1645856 | purified USP10, Ub-rhodamine fluorescence, 60 min
USP30 inh: human USP30 deubiquitinase inhibition; Q70CQ3; purified USP30, Ub-rhodamine cleavage fluorescence; inhibition, % at 25 µM; 47,000 compounds, 5.3% hits; AID 1645860
USP28 block: inhibitors of human USP28 deubiquitinase. Q96RU2. purified USP28, Ub-rhodamine cleavage fluorescence, 30 min. inhibition, % at 25 µM. 47,000 compounds, 3% hits. AID 1645857
USP8 block: human USP8 deubiquitinase inhibition; P40818; purified USP8, Ub-rhodamine cleavage fluorescence, 30 min; inhibition, % at 20 µM; 47,000 compounds, 4.2% hits; AID 1645853
USP17 block: inhibitors of human USP17 deubiquitinase; purified USP17, Ub-rhodamine cleavage fluorescence, 3 h; inhibition, % at 50 µM; 47,000 compounds, 6.5% hits; AID 1645855
An asterisk follows results filed as active; · = no result shown. No stated cut-off is given here; in the data, active means inhibition above about 30%; inactive means the rest.

SMILES	USP10 block	USP30 inh	USP28 block	USP8 block	USP17 block
Cc1cc2cc(CNc3ncnc4c3nnn4C)ccc2[nH]1	-11	-104	-22	10	49*
Cc1ccccc1CN1C(=O)CCSc2ccc(Cl)cc21	9	21	18	-11	·
COc1ccccc1CN1C[C@H]2NC(=O)c3ccccc3C(=O)[C@@]2(C)C1	0	-11	-1	3	1
Cc1ccc(C2C3=C(CC(c4ccc(Cl)cc4)CC3=O)Nc3ccccc3N2C(=O)c2ccccc2)cc1 (stereo not drawn)	6	36*	15	-1	28
CN(C)CC(=O)N1CC2(CCN(C(=O)Nc3ccccc3)C2)C1	-4	20	8	-32	1
O=c1c2cc([N+](=O)[O-])ccc2nc(CN2CCN(c3ncccn3)CC2)n1-c1ccccc1F	0	32*	2	-127	-7
O=C(/C=C/c1ccc(Cl)cc1)Nc1nc2n(n1)C(c1ccccc1)CC(=O)N2 (stereo not drawn)	13	12	-1	21	3
O=C(NCCCn1ccnc1)c1nc(-c2ccc(-n3cccc3)cc2)no1	1	12	1	-2	15
COc1cc2c(cc1OC)CN(c1ncnc3sccc13)CC2	-3	·	·	-23	-62
CC(=O)Nc1nc2c(s1)CCc1ccccc1-2	2	10	39*	5	20
COc1ccccc1-n1ccnc(NC(=O)Nc2cccc(F)c2)c1=O	1	2	-7	-1	46*
COc1cc(C2c3[nH]c4ccccc4c3C[C@@H]3C(=O)N(Cc4ccco4)CC(=O)N23)cc(OC)c1OC (stereo partly drawn)	-3	-29	-8	14	-3
Cc1cn[nH]c1CC1CCCN(C(=O)c2cccc3cccnc23)C1 (stereo not drawn)	0	-5	-9	-6	-6
CC[C@H](C)[C@H](NC(=O)[C@H]([C@@H](C)CC)N(C)C(C)=O)C(=O)N[C@H](C(=O)N[C@@H](CC(C)C)C(=O)C1(C)CO1)[C@@H](C)O (stereo partly drawn)	9	22	43*	57*	43*
CC(C)N(Cc1cc(=O)[nH]c2ccccc12)C(=O)c1ccc(C(C)(C)C)cc1	5	16	34*	5	6
COc1cccc(CNC(=O)CN2C(=O)COc3cc(S(=O)(=O)N4CCCC4)ccc32)c1	0	-4	-6	-8	-9
Cc1ccc(CNC(=O)N2CCC(c3nc(C(=O)N4CCCC4)c(C)o3)CC2)cc1	0	-4	-15	-10	-11
Cc1nccn1-c1cncc(C2CCCN2C(=O)Cc2c[nH]c3ccccc23)n1 (stereo not drawn)	-4	6	0	10	0
O=C(CCSc1nnnn1-c1ccccc1)Nc1cc(C(F)(F)F)ccc1Cl	16	8	1	28	40*
CCN1CCC2(CC1)N=C(c1ccc3c(c1)OCO3)CC(c1ccccc1O)N2 (stereo not drawn)	0	-24	-11	34*	-7
O=S(=O)(NC1CC1)c1ccc(S(=O)(=O)N2CCCC3(CCCCC3)C2)cc1	10	41*	4	16	·
Cc1nc(CC(=O)NCc2ccc3c(c2)OCO3)cs1	-3	-19	-12	2	-9
CN(C)c1cc(C2CCCN2C(=O)c2ccc3n[nH]nc3c2)ccn1 (stereo not drawn)	3	3	-5	-8	-3
O=C(Cn1cc(C(=O)c2ccccc2)c(=O)c2cc3c(cc21)OCCO3)Nc1ccc(F)cc1	12	-161	-39	9	-24
Cc1cccc(C(=O)OCC(=O)Nc2ccc3[nH]c(=O)[nH]c3c2)c1C	17	52*	40*	-62	40*
SMILES	USP10 block	USP30 inh	USP28 block	USP8 block	USP17 block
O=C(c1ccco1)N(Cc1c(F)cccc1Cl)c1ccccn1	-5	-20	-17	-15	-17
COc1cccc(OCC(=O)Nc2ccc3c(c2)CCC(=O)N3Cc2ccccc2)c1	8	11	35*	8	20
Cc1cc(C)n(CC(=O)Nc2ccc(F)cc2)c1-c1nc(C(C)C)no1	0	10	6	15	·
Cc1ccc(N2CCN(C3=NC(C(=O)Nc4ccccc4)CC(=O)N3)CC2)cc1 (stereo not drawn)	0	28	12	39*	20
O=C(/C=C/c1ccc2c(c1)OCO2)Nc1nc2c(s1)COCC2	-1	23	22	-1	65*
COc1cccc(N2CCN(C(=O)C3CCN(c4nc(NC(C)=O)ns4)CC3)CC2)c1	-4	-3	-4	-47	69*
